Bioassay records: PubChem BioAssay, National Center for Advancing Translational Sciences (NCATS)
Rows were chosen to be rich in hits. Some 3.7% of all compounds tested hit in one or more screens of this group.
HTT-AS act – Primary qHTS for Identification of Small Molecule Activators of Huntingtin-Antisense Promoter Activity. HEK293 HTT-AS promoter firefly luciferase reporter, 24 h; response scale: percent change from vehicle, -100% = no light. Potency, µM (highest dose often 57.5 µM), actives largely listed as activators. hit rate 0.24% among 48,000; note: nearly all actives have a fitted effect of over 55% in size
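Luminescence was read after Dual-Glo reagent and a 10 min room-temperature incubation. Values were normalized to vehicle (0% activity) and zero RLU (-100% activity). Reporter HEK293 cells had been exposed to compounds (up to 57.5 uM final) for 24 h.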
HTT promoter inh – Primary qHTS for Identification of Small Molecule Inhibitors of Huntingtin Promoter Activity | AID 1508623, 2021 | HEK293 HTT promoter firefly luciferase reporter, 24 h | hit rate 0.93% among 48,000 | Potency, µM (highest dose often 57.5 µM), most hits filed as inhibitors; note: nearly all actives have a fitted effect of over 50% in size
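HEK293 Fluc reporter, 2,500 cells/well, 24 h pre-culture; cpds up to 57.5 uM final, 24 h 37 degrees C; Dual-Glo, 10 min RT; normalized vehicle = 0%, zero RLU = -100%.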
DRV1 agonist – qHTS for Agonists of Human Resolvin D1 Receptor DRV1 | CHO-K1 GPR32 beta-arrestin PathHunter luminescence, 90 min; zero percent set by DMSO-only wells | hit rate 2.5% among 48,000 | activation, % at 76.9 µM;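 active = activation of at least 60% and not above a set upper limit, about 1 call in 100 departs from these limits; inconclusive = activation of 40% to 60%, or above that upper limit; inactive = activation under 40%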
Target sequence (O75388 whole entry, looked up): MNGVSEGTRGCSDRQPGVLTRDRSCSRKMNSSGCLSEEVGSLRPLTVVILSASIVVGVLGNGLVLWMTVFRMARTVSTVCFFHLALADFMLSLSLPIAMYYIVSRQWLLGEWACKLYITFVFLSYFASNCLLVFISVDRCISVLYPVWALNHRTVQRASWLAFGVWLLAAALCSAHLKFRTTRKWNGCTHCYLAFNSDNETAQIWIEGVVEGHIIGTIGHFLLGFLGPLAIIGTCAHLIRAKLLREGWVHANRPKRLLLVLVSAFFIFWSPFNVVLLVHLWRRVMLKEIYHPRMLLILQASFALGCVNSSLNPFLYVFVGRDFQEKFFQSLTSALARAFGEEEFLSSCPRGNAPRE
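Engineered CHO-K1 line co-expressing GPR32-ProLink and EA-beta-arrestin. Compound treatment lasted 90 min at 37 °C. Luminescence was recorded after 1 h with substrate at ambient temperature, relative to DMSO basal wells.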
Large screens that a line does not name were inactive. Unless noted, calls come from the whole dose curve; as a rule, active = well fitted curve in the direction sought with a large enough effect; inconclusive = small, poorly fitted or top-dose-only effect, or another doubt; inactive = no such curve, though single readings can be large; an effect the other way counts as inactive or inconclusive.

OC[C@H]1OC(O)C[C@@H](O)[C@H]1O (stereo partly specified)	none (no result: DRV1 agonist)
Cn1c(=O)oc2cc(S(=O)(=O)NC(Cc3ccccc3)C(=O)NCc3ccc(F)cc3)ccc21 (stereo unspecified)	none
O=C(CSc1nnc2[nH]c(=O)cc(-c3ccccc3)n12)Nc1ccccc1C(F)(F)F	HTT-AS act 11µM
Cc1cc(NC(=O)c2ccco2)cc(-c2nc3ccccc3o2)c1O	none
CCOc1ccc(-c2cc(CCCC(=O)NCCc3ccc(OCC)c(OCC)c3)no2)cc1	HTT promoter inh inconclusive
Cc1ccc(C(C)C)c(OCCSc2nc(-c3cccs3)nc3cc(=O)[nH]n23)c1	none (no result: HTT-AS act, HTT promoter inh)
CN(C)CCNC(=O)C1CCN(Cc2cc3ccccc3n2Cc2ccccc2)CC1	HTT promoter inh inconclusive, DRV1 agonist 63.9
CO[C@H]1C[C@@H]2CC[C@@H](C)[C@@](O)(O2)C(=O)C(=O)N2CCCC[C@@H]2C(=O)O[C@H]([C@H](C)C[C@@H]2CC[C@H](OC(=O)C(C)(CO)CO)[C@H](OC)C2)CC(=O)[C@H](C)C=C(C)[C@@H](O)[C@@H](OC)C(=O)[C@H](C)C[C@H](C)C=CC=CC=C1C	none (no result: DRV1 agonist)
COc1cc(NC(=O)c2nnn(Cc3ccc(F)cc3)c2N)cc(OC)c1	HTT promoter inh inconclusive, DRV1 agonist 79.4
C=CCc1ccccc1OCCSc1nc(-c2cccs2)nc2cc(=O)[nH]n12	DRV1 agonist 85.6 (no result: HTT-AS act, HTT promoter inh)
CC(=O)c1cccc(NC(=O)c2nc3ccccc3n(C)c2=O)c1	HTT-AS act inconclusive, DRV1 agonist 62.1
COc1ccc(CCNc2oc(COc3cccc(C)c3)nc2C#N)cc1OC	HTT promoter inh inconclusive, DRV1 agonist 111.4
Cc1ccc2nc(N3CCN(C(=O)C4CC4)CC3)sc2c1	HTT-AS act inconclusive
C=C1C(=C/C=C2\CCC[C@]3(C)[C@@H]([C@H](C)/C=C/[C@@H](O)C4CC4)CC[C@@H]23)C[C@@H](O)C[C@@H]1O	DRV1 agonist 106.8
COc1ccc(Nc2oc(-c3ccc(COc4ccc(OC)cc4)o3)nc2C#N)cc1	HTT promoter inh inconclusive, DRV1 agonist 71.0
Cc1ccccc1-c1nc(CS(=O)(=O)CC(=O)NCCCc2ccccc2)c(C)o1	DRV1 agonist 79.9
Cc1ccc(Cn2cc(C(=O)c3ccc4c(c3)OCO4)c(=O)c3cc(C)ccc32)cc1	HTT promoter inh inconclusive
COc1cc(CCc2cc(NC(=O)c3ccc(N4C[C@@H](C)N[C@@H](C)C4)cc3)n[nH]2)cc(OC)c1	none (no result: DRV1 agonist)
CCOc1ccc(OCC)c(Nc2nc3ccccc3c3nnc(C)n23)c1	none
CNC(=O)c1ccc2cc(C3(O)CCn4cncc43)ccc2c1 (stereo unspecified)	none (no result: DRV1 agonist)
CCOC(=O)c1nnn(CC(=O)Nc2cc(C)cc(C)c2)c1C(=O)OCC	none
COc1cc(N)c(Cl)cc1C(=O)OCCN1CCCCC1	none (no result: HTT-AS act, HTT promoter inh)
CCOc1ccc(-c2cc(CCCC(=O)NCCc3ccc(Cl)cc3)no2)cc1	HTT promoter inh 1.78µM
CCOC(=O)N1CCc2c(sc3c2c(=O)n(-c2ccc(Cl)cc2)c(=O)n3CC(C)C)C1	none
CN(C(=O)c1c[nH]c2ccc(S(=O)(=O)Nc3cccc(C(F)(F)F)c3)cc2c1=O)C1CCCCC1	none
O=C(Nc1cccc(C(F)(F)F)c1)Nc1ccc2snnc2c1	HTT promoter inh inconclusive, DRV1 agonist inconclusive
COc1ccc2c(CNCc3cccs3)c(C(=O)O)n(Cc3ccc(F)cc3)c2c1	DRV1 agonist inconclusive
COc1ccccc1C1C=C(c2ccc(Cl)cc2)Nc2nc(-c3ccc(Cl)cc3)nn21 (stereo unspecified)	HTT promoter inh inconclusive
COc1cc(C=CC(=O)CC(=O)C=Cc2ccc(O)c(OC)c2)ccc1O	HTT promoter inh inconclusive (no result: DRV1 agonist)
CCCCn1c(=O)n(Cc2ccccc2F)c(=O)c2[nH]c(Cc3ccc(NC(C)=O)cc3)nc21	HTT promoter inh inconclusive (no result: DRV1 agonist)
N#CC(=C(N)Sc1ccccc1N)C(C#N)=C(N)Sc1ccccc1N	HTT promoter inh inconclusive (no result: DRV1 agonist)
Cc1cccc(OCC(O)CNC(C)(C)C)c1C (stereo unspecified)	none
Cc1ccc(C)c(N(C)C(=O)Cc2c(C(=O)O)[nH]c3ccc(Cl)cc23)c1	DRV1 agonist 70.2
O=C(Cn1ncc2c1-c1ccccc1OC2)N1CCN(c2ccccc2F)CC1	DRV1 agonist 92.1
Cc1ccc(NC(=O)CSc2nc3c(sc4ccccc43)c(=O)n2CCCC(=O)NC2CCCC2)cc1C	none
COc1ccccc1CNS(=O)(=O)c1cc(C(=O)Nc2cccc(C(F)(F)F)c2)ccc1F	HTT promoter inh 28µM
